An excerpt weighted towards active compounds, which were near 4.1% of everything screened.
UHRF1 MBD2 ctr: UHRF1 methylated DNA binding inhibitors, primary screen, counter-screen for MBD2 inhibitor project, biochemical, TR-FRET, human UHRF1, single concentration; E3 ubiquitin-protein ligase UHRF1 (Homo sapiens), Q96T88; UHRF1 binding to methylated oligo; inhibition, % at 4.4 µM; 370,000 compounds, 0.75% hits; AID 687016, 2013; in the data active = inhibition above about 21%;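 note: UHRF1 SRA domain binding a hemimethylated CpG hairpin DNA probe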
Target sequence (Q96T88 whole entry, looked up, the tested form may be a part): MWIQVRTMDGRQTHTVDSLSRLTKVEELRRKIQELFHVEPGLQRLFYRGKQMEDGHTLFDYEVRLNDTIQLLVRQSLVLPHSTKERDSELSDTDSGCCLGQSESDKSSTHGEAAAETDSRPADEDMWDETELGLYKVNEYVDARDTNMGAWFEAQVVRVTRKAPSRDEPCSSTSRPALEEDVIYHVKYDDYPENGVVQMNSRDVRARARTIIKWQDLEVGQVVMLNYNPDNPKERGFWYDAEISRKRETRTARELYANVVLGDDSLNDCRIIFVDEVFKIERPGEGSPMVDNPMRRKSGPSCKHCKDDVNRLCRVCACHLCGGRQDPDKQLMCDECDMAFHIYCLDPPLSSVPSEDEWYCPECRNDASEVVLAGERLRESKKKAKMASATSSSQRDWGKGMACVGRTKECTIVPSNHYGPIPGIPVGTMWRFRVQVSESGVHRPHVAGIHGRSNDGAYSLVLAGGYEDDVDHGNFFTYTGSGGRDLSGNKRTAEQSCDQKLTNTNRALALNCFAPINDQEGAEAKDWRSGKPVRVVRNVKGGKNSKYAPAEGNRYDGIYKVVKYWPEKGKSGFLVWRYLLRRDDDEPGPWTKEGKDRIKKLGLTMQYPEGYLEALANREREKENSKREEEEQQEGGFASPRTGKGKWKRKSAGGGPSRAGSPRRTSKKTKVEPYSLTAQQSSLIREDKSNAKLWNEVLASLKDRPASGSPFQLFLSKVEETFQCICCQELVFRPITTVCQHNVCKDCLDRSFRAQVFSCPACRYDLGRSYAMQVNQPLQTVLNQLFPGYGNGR
PRMT1 FP inh: PRMT1 methyltransferase inhibitors, primary screen, biochemical, fluorescence polarization. recombinant PRMT1, activity-based probe fluorescence polarization. 370,000 compounds, 1.3% hits. Protein arginine N-methyltransferase 1 (Homo sapiens), Q99873. inhibition, % at 2.79 µM;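 active = inhibition above about 21% made by adding two undisclosed values, limit read from the data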
MBD2 inh: inhibitors of MBD2 binding to methylated DNA, primary screen, biochemical, TR-FRET, DNA-binding domain, human. AID 686964, 2013. inhibition, % at 4.4 µM. MBD2 binding to methylated oligonucleotide. 370,000 compounds, 0.31% hits; in the data active = inhibition above about 13%
ABHD5 PLIN5 PPI: ABHD5-PLIN5 interaction inhibitors, primary screen, cell lysate, split luciferase complementation, luminescence. Split G. princeps luciferase complementation, 4 h. inhibition, % at 4 µM. 360,000 compounds, 0.78% hits. AID 602281, 2012;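 active = inhibition above the mean inhibition across every tested compound plus 3 SD, cut at about 22% in these data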
rCAG binder: binders of r(CAG) RNA repeats, primary screen, biochemical, fluorescence | r(CAG) RNA repeat, TO-PRO-1 dye displacement fluorescence | 370,000 compounds, 1.3% hits | AID 651821, 2012 | inhibition, % at 3 µM;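 active = inhibition above the plate cutoff, the mean of all test compounds on that plate plus 3 SD, cut at about 35% in these data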;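 note: higher means more dye released from RNA so lower well fluorescence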
LEDGF integ inh: blockers of LEDGF/p75-dependent integrase strand transfer – biochemical, TR-FRET, high throughput, primary screen; HIV-1 integrase (with human LEDGF/p75); TR-FRET IN-LEDGF/p75 DNA integration, Eu/Cy5; AID 743269, 2014; inhibition, % at 3.7 µM; 370,000 compounds, 0.64% hits;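 active = inhibition above the screen-wide mean plus 3 SD, cut at about 13% in these data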;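 note: signal is the Cy5 over europium emission ratio at 671 and 618 nm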
PRMT1 inh conf: PRMT1 methyltransferase inhibitors, confirmation, biochemical, fluorescence polarization, triplicate; recombinant His-PRMT1, activity-based probe fluorescence polarization; AID 687036, 2013; inhibition, % at 2.79 µM; 3,300 compounds, 42% hits; shares compounds with PRMT1 FP inh;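 active = mean inhibition across replicates above the hit cutoff derived for the earlier primary screen, cut at about 22% in these data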
Large screens that a line does not name were inactive (follow-up assays come after a bar, where shown).

C[C@@H]1CCCCO[C@@H](CN(C)C(=O)Nc2ccc(C(F)(F)F)cc2)[C@@H](C)CN([C@H](C)CO)C(=O)c2cc(NS(=O)(=O)c3ccc(Cl)cc3)ccc2O1	none (no result: ABHD5 PLIN5 PPI)
Cc1ccc2c(c1)CCCN2CC(=O)N(C)c1c(N)n(Cc2ccccc2)c(=O)[nH]c1=O	PRMT1 FP inh 33 | PRMT1 inh conf inactive
Cc1ccccc1NC(=O)CN1C(=O)S/C(=C\c2ccc(-c3cc(C(=O)O)ccc3C)o2)C1=O	none
CC(C)OC(=O)c1cc2c(ccn2C)n1CC(=O)N(Cc1ccccc1)c1ccc(F)cc1	PRMT1 FP inh 25 | PRMT1 inh conf inactive
COC(=O)c1ccc2nc(-c3ccco3)c(Cc3cccc(Cl)c3)n2c1	UHRF1 MBD2 ctr 21.9, PRMT1 FP inh 25.1 | PRMT1 inh conf inactive
CN1CCCC(OC(=O)c2ccc(S(=O)(=O)N(C)C)cc2)C1 (centres undefined)	PRMT1 FP inh 34.1 | PRMT1 inh conf inactive
Cc1cc(C)cc(N2C(=O)CC(Sc3ncn[nH]3)C2=O)c1 (centres undefined)	PRMT1 FP inh 28.6 | PRMT1 inh conf 43.3
CCOC(=O)c1[nH]c(=S)n(-c2ccccc2)c1C(=O)OCC	PRMT1 FP inh 48.2 | PRMT1 inh conf inactive
CCN(C(=O)COC(=O)/C=C/c1ccco1)c1c(N)n(Cc2ccccc2)c(=O)[nH]c1=O	PRMT1 FP inh 30 | PRMT1 inh conf inactive
COC(=O)[C@]12C[C@H](CC(=O)N3CCCC3)C(=O)N(Cc3ccc4c(c3)OCO4)C1=C[C@H](C(C)C)O[C@@H]2C1CC1	none (no result: ABHD5 PLIN5 PPI)
C/C=C\C(=O)Nc1cccc(C2=NOC3(C2)C[C@H](C(N)=O)N(C(=O)/C=C/CC)C3)c1 (some centres undefined)	none
CC[C@]1(C(=O)OC)[C@H]2C(=O)N(Cc3ccccc3)C(=O)[C@H]2[C@H]2CN=C(SCC(=O)c3ccccc3)N21	PRMT1 FP inh 54 | PRMT1 inh conf 58
C=CCOc1ccc(/C=C2\SC(=S)N(N3CCOCC3)C2=O)cc1	none
COC(=O)C(C(C)=O)C1=C/C(=N\S(=O)(=O)c2ccc(C)cc2)c2ccccc2C1=O (centres undefined)	none (no result: UHRF1 MBD2 ctr, PRMT1 FP inh, MBD2 inh, rCAG binder, LEDGF integ inh)
CCN(C(=O)CN1CCCc2cc(C)ccc21)c1c(N)n(Cc2ccccc2)c(=O)[nH]c1=O	PRMT1 FP inh 30 | PRMT1 inh conf inactive
CSCCOC(=O)C1=C(C)Nc2ccc(C)cc2S1	PRMT1 FP inh 34.3 | PRMT1 inh conf inactive
COc1cccc(C2=CC(=O)C[C@H](c3ccc(Cl)cc3)C2)c1	none
CN1c2ccsc2C(O)=C(C(=S)Nc2ccccc2)S1(=O)=O	none
Cc1ccc(CNC(=O)c2coc(=O)c3ccccc23)o1	PRMT1 FP inh 32 | PRMT1 inh conf inactive
CCC[C@H]1[C@@H](NC(=O)C2CCOC2)CC[C@@]23CCCN2C(=O)CCC[C@@H]13 (some centres undefined)	none (no result: ABHD5 PLIN5 PPI, rCAG binder)
CCOC(=O)c1ccc(N=c2ssnc2Cl)cc1	PRMT1 FP inh 78 | PRMT1 inh conf 89
O=C(CO)N/N=C/c1cccc(Cl)c1Cl	none
Cc1ccc(/C=N/n2c(-c3cccc(Cl)c3)n[nH]c2=S)o1	PRMT1 FP inh 26.4 | PRMT1 inh conf inactive
O=C(COC(=O)c1cc[n+]([O-])cc1)Nc1ccc(Br)cc1	none
O=C(CCN1Cc2ccccc2C1)c1ccc2c(c1)OCCO2	PRMT1 FP inh 26 | PRMT1 inh conf 22
CCOC(=O)[C@H]1[C@H]2COc3ccccc3[C@@H]2N2C(=O)CN(Cc3ccc(C)cc3)C(=O)[C@@]12C	PRMT1 FP inh 50 | PRMT1 inh conf inactive
Cc1cccc(CN[C@@H]2CC[C@@]34CCCN3C(=O)CCC[C@H]4C2)c1	none (no result: ABHD5 PLIN5 PPI, rCAG binder)
CC(C)N(C[C@@H]1CSCCS(=O)(=O)N1)C(C)C	none (no result: ABHD5 PLIN5 PPI)
C[C@H](CO)N1C[C@H](C)[C@@H](CN(C)C(=O)Nc2ccccc2)Oc2cc(Br)ccc2S1(=O)=O	none
CCCCN1CC(COCc2ccccc2)Oc2cccc(N3CCCCC3)c2S1(=O)=O (centres undefined)	none (no result: ABHD5 PLIN5 PPI)
O=C(NNc1nc(-c2ccccc2)cs1)c1ccco1	PRMT1 FP inh 42 | PRMT1 inh conf inactive
CSc1ncc(Cl)c(C(=O)Nc2cccc(C)c2)n1	none
COP(=O)(O)CCOCCC(CC(C)C)NC(=O)OCc1ccccc1 (centres undefined)	none (no result: ABHD5 PLIN5 PPI)
COc1ccc2sc(SCCCS(=O)(=O)O)[n+](CCCS(=O)(=O)[O-])c2c1	PRMT1 FP inh 58.0 | PRMT1 inh conf 59.0
Cc1nc2ccccn2c1-c1ccnc(=S)[nH]1	PRMT1 FP inh 79 | PRMT1 inh conf 38
Cc1ccc(NC(=O)Nc2nnc(Cc3ccc(F)cc3)s2)cc1	none
COC(=O)[C@]12C[C@H](CC(=O)N3CCSCC3)C(=O)N(Cc3ccco3)C1=C[C@H](C(C)C)O[C@@H]2C1CC1	none (no result: ABHD5 PLIN5 PPI)
Cc1ccc(-c2cc(C(=O)Nc3cccc(S(=O)(=O)N(C)C)c3)c3ccccc3n2)o1	PRMT1 FP inh 49.6 | PRMT1 inh conf 55.7
Cc1cc(C=C2C(=O)c3ccccc3C2=O)c(C)n1-c1ccc(C(=O)O)cc1	none
O=C1CC(Sc2nnnn2C2CCCCC2)C(=O)N1c1ccccc1 (centres undefined)	PRMT1 FP inh 75.0 | PRMT1 inh conf 72.9
Cc1ccccc1C(=O)N[C@@H](CC(C)C)C(=O)N1CCC[C@H]1C(=O)NCc1ccccc1	none (no result: ABHD5 PLIN5 PPI)
CCSc1n[nH]c(=O)n1C	none (no result: ABHD5 PLIN5 PPI)
C=CC[C@H]1c2ccccc2[C@H]2N3N=Cc4ccccc4[C@H]3[C@H](CCCC)C(=O)N2N1C(=O)c1ccccc1	none (no result: ABHD5 PLIN5 PPI)
O=C(NC1CCCCN(Cc2cccc(C(F)(F)F)c2)C1=O)c1ccc(F)cc1 (centres undefined)	none (no result: ABHD5 PLIN5 PPI)
CCOC(=O)C1=C(C)Nc2ccc(C)cc2S1	PRMT1 FP inh 41.7 | PRMT1 inh conf inactive
Cc1cccc(N2C(=O)CC(Sc3nc(C)cc(C)n3)C2=O)c1 (centres undefined)	none
CN(C)CCC(=O)c1ccc2c(c1)OCO2	PRMT1 FP inh 36 | PRMT1 inh conf inactive
COC(=O)[C@]12C[C@H](CC(=O)N3CCOCC3)C(=O)N(Cc3ccccc3)C1=C[C@H](C(C)(C)C)O[C@@H]2C	none (no result: ABHD5 PLIN5 PPI)
O=C(COC(=O)c1cc[n+]([O-])cc1)Nc1ccc(SC(F)F)cc1	PRMT1 FP inh 28.2 | PRMT1 inh conf inactive
C(=N\N1CCOCC1)/c1cn(-c2ccccc2)nc1-c1ccccc1	PRMT1 FP inh 96.1 | PRMT1 inh conf inactive
